Source: PubChem (several laboratories)
MazF activator: increases E. coli MazEF RNase cleavage of RNA | FAM/BHQ RNA-DNA oligo cleavage fluorescence, 5 h | activation, % at 20 µM | actives 0.32% (n = 350,000) | AID 504720; in the data active = activation above about 50%
Target sequence (P0AE70 whole entry, looked up): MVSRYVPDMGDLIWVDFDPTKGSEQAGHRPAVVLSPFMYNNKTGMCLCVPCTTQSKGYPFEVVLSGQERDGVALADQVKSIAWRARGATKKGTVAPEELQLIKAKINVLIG
BoNT-F LC inh: inhibitors of Botulinum neurotoxin F light chain protease; Multiplex microsphere protease cleavage assay, flow cytometry; inhibition, % at 10 µM; actives 0.22% (n = 360,000); AID 588497; in the data active = inhibition above about 35%, passing the limit was not always enough; inconclusive = no clear call, values can overlap the other calls; note: plate controls were buffer without enzyme for full effect and enzyme alone for no effect
BoNT A protease: blocks Botulinum neurotoxin A light chain protease | multiplex microsphere protease substrate cleavage, flow cytometry | actives 0.17% (n = 360,000) | inhibition, % at 10 µM; note: plate controls were buffer without enzyme for full effect and enzyme alone for no effect
Autofluor counter: compound fluorescence in toxin protease inhibitor counterscreen; fluorescence intensity (test concentration not listed); actives 3.1% (n = 360,000); compound autofluorescence counterscreen, microsphere flow cytometry; active compounds read high; in the data active = fluorescence intensity above about 16000; inconclusive = no clear call, values can overlap the other calls
Anthrax LF prot: blocks Bacillus anthracis lethal factor protease; P15917; multiplex microsphere protease cleavage assay, LF; inhibition, % at 10 µM; actives 0.12% (n = 360,000); note: plate controls were buffer without enzyme for full effect and enzyme alone for no effect
VHR inh abs: inhibitors of human VHR1 phosphatase (DUSP3); P51452; recombinant VHR phosphatase, pNPP absorbance; inhibition, % at 13.3 µM; actives 0.52% (n = 290,000); AID 1654; in the data active = inhibition above about 50%
Target sequence (P51452 whole entry, looked up): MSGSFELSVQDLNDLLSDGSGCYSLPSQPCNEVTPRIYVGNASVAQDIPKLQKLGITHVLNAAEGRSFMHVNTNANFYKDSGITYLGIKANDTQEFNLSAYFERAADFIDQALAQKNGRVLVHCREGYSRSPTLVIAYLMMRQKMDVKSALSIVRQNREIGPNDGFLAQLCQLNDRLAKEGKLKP
Active calls of the source: *; ? = inconclusive; . = no result shown. This is a sample that favours compounds with a hit; in the whole collection about 4.1% have one here. Cut-off read from the data, not from the text of the source, unless noted: active = inhibition above about 30%; inconclusive = no clear call, values can overlap the other calls; inactive = below that.

SMILES | MazF activator | BoNT-F LC inh | BoNT A protease | Autofluor counter | Anthrax LF prot | VHR inh abs
O=C(CSc1nnc(-c2ccccc2Cl)o1)N1CCCC1 | 7.7 | -0.8 | -0.7 | 3753 | -8.0 | 56.2*
c1ccc(Cn2c(CNc3nc4ccccc4n3CCN3CCOCC3)nc3ccccc32)cc1 | -0.7 | -1.7 | ? | 23712* | 0.5 | 33.3
CCOc1ccc(NC(=O)/C(C#N)=C\c2ccc(N3CCCC3)c(C)c2)cc1 | -301.6 | -2.2 | 1.1 | 4541 | -6.3 | .
S=c1[nH]nc(CSc2nc3ccccc3s2)n1Cc1ccccc1 | 6.7 | 6.8 | 0.4 | 3019 | 1.3 | 11.6
CCCCC(=O)Nc1ccc(C(=O)N2CCC(C(=O)OCC)CC2)cc1 | -2.6 | 3.2 | 1.4 | 23061* | 1.6 | 30.5
Cc1cc(Cl)ccc1NC(=O)Nc1c(C)n(-c2ccccc2)c(=O)n1C | -4.0 | -0.8 | 0.3 | 22798* | 0.2 | -20.6
O=C(NCc1cccs1)c1cc(-c2ccncc2)nc2ccc(Br)cc12 | . | . | . | . | . | 34.8
CCCn1c(SCC(=O)N2CCCc3ccccc32)nc2c1c(=O)n(C)c(=O)n2C | -0.3 | -5.4 | -1.5 | 21086* | -3.5 | 5.9
Cc1cc(C)cc(NCc2ccncc2)c1 | 3.7 | 22.1 | -1.5 | 3372 | 26.7 | 23.4
COCC(=O)N1CCN(c2ccc([N+](=O)[O-])cc2)CC1 | 8.6 | 8.3 | 0.4 | 2078 | 0.3 | 6.2
COC(=O)c1c(C(=O)c2ccc(Br)cc2)n(C)c2ccccc12 | -0.9 | ? | ? | ? | ? | .
CC(NC(=O)c1ccccc1F)c1nnc(SCC(=O)Nc2nccs2)n1C (stereo not drawn) | 9.0 | 6.8 | -0.3 | 5253 | 1.6 | 0.0
COc1ccccc1NC(=O)CN1CCN(c2ccccn2)CC1 | -3.9 | -1.2 | -1.3 | 20530* | -2.0 | 9.4
CCOC(=O)c1ccc(NC(=O)N2CCCCCC2)cc1 | 6.4 | 0.8 | 0.3 | 6096 | -0.2 | 7.7
CCCCN(C=O)c1c(CC)nc2c(OCC(=O)N3CCOCC3)cccn12 | . | 3.1 | 0.2 | 3570 | 7.1 | .
O=C(Cn1c(=O)[nH]c2ccsc2c1=O)NC1CCCCCC1 | 8.7 | -0.9 | ? | 23444* | -3.7 | 35.2
N#C/C(C(=O)Oc1ccccc1)=C1\C=Cc2ccccc2N1 | 50.3* | 9.0 | 1.7 | 4639 | 2.9 | 7.3
CCOc1cc(C(=O)NCc2ccncc2)cc(OCC)c1OCC | -1.6 | -2.3 | 0.6 | 19468* | -1.7 | -13.2
Cn1c(SCCOc2ccc(Cl)cc2)nnc1-c1ccncc1 | 5.7 | -0.8 | -0.1 | 23566* | 4.3 | 6.2
O=C(CSc1nnnn1-c1ccccc1)c1cc2ccccc2oc1=O | -0.3 | -28.0 | -0.8 | 4399 | 3.8 | -4.1
O=C(CSc1nnc2scc(-c3ccccc3)n12)Nc1nsc(-c2ccc(Cl)cc2)n1 | -2.0 | -4.6 | -0.1 | 2910 | -0.5 | .
Cc1ccc(OCC(=O)NCCN2CCOCC2)cc1C | -1.1 | 9.5 | 0.3 | 3504 | -3.1 | 10.5
CCCSC1=C(C#N)C(c2ccc(Cl)cc2Cl)CC(=O)N1 (stereo not drawn) | -5.2 | -4.8 | -3.0 | 24553* | -1.4 | -9.5
CCCC(=Nc1ccc(N)cc1)C1=C(O)C(C(=O)OC)C(C)(C)CC1=O (stereo not drawn) | -9.2 | 0.2 | ? | 23098* | -1.3 | 14.6
Cc1cccc(C)c1-n1nnnc1C1(C)CCC(=O)N1Cc1ccco1 (stereo not drawn) | . | -14.6 | -1.4 | 5320 | -8.4 | .
SMILES | MazF activator | BoNT-F LC inh | BoNT A protease | Autofluor counter | Anthrax LF prot | VHR inh abs
O=C(OCCN1CCCCC1)c1ccc(O)cc1 | 1.9 | 4.6 | 2.8 | 21154* | 1.1 | 5.0
CCC(C)NS(=O)(=O)c1ccc(S(=O)(=O)N(CCc2ccc(OC)c(OC)c2)Cc2cccs2)cc1 (stereo not drawn) | -3.8 | -7.6 | -0.5 | 2600 | -1.4 | 12.6
COC(=O)c1cc(OC)c(OC)cc1NC(=O)CN1C(=O)c2ccccc2C1=O | 8.3 | -5.9 | -0.6 | 5556 | -13.0 | 3.7
CCOC(=O)c1c[nH]c2c(C(=O)c3ccccc3)cc(Cl)cc2c1=O | -1.7 | 2.8 | 1.2 | 3680 | 6.3 | -1.2
CCOc1cc2c3c(c1)C1(OCCO1)C(=O)N3C(C)(C)CC2C (stereo not drawn) | -1.9 | -10.4 | -0.7 | 2968 | 1.3 | -12.0
O=C1/C(=C/C=C/c2ccco2)SC(=S)N1c1ccc(O)cc1 | -15.3 | -4.7 | 9.7 | 3787 | 2.9 | 15.5
Cc1nn(Cc2ccc(Cl)cc2)c(C)c1NC(=O)C(c1ccccc1)c1ccccc1 | 3.5 | -6.2 | -2.9 | 10691 | -4.2 | 14.1
CC12CCC3c4ccc(O)cc4CCC3C1CC(=NO)C2O (stereo not drawn) | 6.6 | -1.2 | 0.6 | 2943 | -7.1 | .
CCCN(CCC)S(=O)(=O)c1cccc(C(=O)Nc2ccc3c(c2)OCO3)c1 | 10.2 | -10.4 | -0.4 | 8251 | -1.4 | 51.9*
NC(=O)c1cccn1Cc1ccccc1Cl | 1.0 | 2.2 | -0.1 | 22851* | 3.3 | -0.7
CCOC(=O)COc1ccc(Oc2nc(C)cc(OC)n2)nn1 | -1.0 | 4.2 | 4.3 | 21448* | 0.0 | 22.8
O=C(CCc1ccc(S(=O)(=O)N2CCOCC2)cc1)Nc1nccs1 | 4.5 | -0.2 | 0.0 | 2844 | -4.4 | 33.8
COCCNC(=O)c1cc2c(=O)n3cccc(C)c3nc2n(Cc2ccncc2)c1=N | -1.2 | 0.8 | 0.7 | 5865 | -7.2 | 35.3
COc1ccc(C(=O)OCC(=O)NCC2CCCCC2)cc1F | -21.3 | . | . | . | . | .
FC(F)(F)c1cc(-c2ccco2)nc(N2CCN(c3ccccc3)CC2)n1 | 4.6 | -7.4 | -6.2 | 25233* | -3.9 | 6.2
O=C(COC(=O)c1ccccc1[N+](=O)[O-])Nc1cccnc1Cl | -2.5 | -1.6 | -0.2 | 5958 | -1.3 | .
CCN(CC)C(=O)COc1ccc(S(=O)(=O)N2CCOCC2)cc1 | 8.8 | 2.9 | 0.4 | 16440* | -0.4 | 3.6
O=C1C2C3C=CC(C3)C2C(=O)N1c1n[nH]c(-c2cccnc2)n1 (stereo not drawn) | -1.6 | -14.0 | -1.3 | 11494 | -3.8 | -11.0
CCOc1cccc(CNCCNC(=O)c2nonc2N)c1 | 1.5 | -5.3 | 0.0 | 22612* | 0.7 | 3.6
COc1ccc(CNCCc2ccc(Cl)cc2)cc1OCc1ccccc1 | -4.3 | -5.9 | -0.2 | 4696 | -8.3 | 22.3
